Results published in PubChem BioAssay (NCATS).
Inconclusive results are not listed. Entries that show only a call come without a potency. Active and inactive are the calls of the source. Unless noted, calls come from the whole dose curve; as a rule, active = well fitted curve in the direction sought with a large enough effect; inconclusive = small, poorly fitted or top-dose-only effect, or another doubt; inactive = no such curve, though single readings can be large; an effect the other way counts as inactive or inconclusive.

Columns and labels:
[1] = system: Zika virus NS2B-NS3 protease; assay: Primary screen GU AMC qHTS for Zika virus inhibitors (AID 1347154); note: nearly all actives have a fitted effect of over 70% in size; note: potency is the fitted concentration of half-maximal effect
Procedure, shortened: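 Fluorogenic AMC-substrate cleavage by noncovalent NS2B-NS3 protease complex (25 nM, pH 8.0 Tris buffer with Tween 20) followed for 15 minutes at room temperature (~20% conversion). Percent inhibition from ex340/em450 signal change, fitted by 4-parameter Hill equation.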

[2] = AP1 Signaling Pathway (AID 357; active = well fitted curve in either direction with a large enough effect, not every such curve was filed as active)
Procedure, shortened: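 ME-180 cells with beta-lactamase reporter under AP-1 response element, stimulated with EC50 EGF; compounds tested in titration series, 5 h at 37 °C. CCF4 substrate added 2.5 h at room temperature; 460/530 nm emission ratio gave %activity and AC50.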

[3] = biological target: Cytochrome P450 1A2 (Homo sapiens) (UniProt P05177); assay: p450-cyp1a2 (AID 410; calls by dose curve; note: potency is the fitted concentration of half-maximal effect)
Chain of Cytochrome P450 1A2 (Homo sapiens) (P05177 whole entry, looked up): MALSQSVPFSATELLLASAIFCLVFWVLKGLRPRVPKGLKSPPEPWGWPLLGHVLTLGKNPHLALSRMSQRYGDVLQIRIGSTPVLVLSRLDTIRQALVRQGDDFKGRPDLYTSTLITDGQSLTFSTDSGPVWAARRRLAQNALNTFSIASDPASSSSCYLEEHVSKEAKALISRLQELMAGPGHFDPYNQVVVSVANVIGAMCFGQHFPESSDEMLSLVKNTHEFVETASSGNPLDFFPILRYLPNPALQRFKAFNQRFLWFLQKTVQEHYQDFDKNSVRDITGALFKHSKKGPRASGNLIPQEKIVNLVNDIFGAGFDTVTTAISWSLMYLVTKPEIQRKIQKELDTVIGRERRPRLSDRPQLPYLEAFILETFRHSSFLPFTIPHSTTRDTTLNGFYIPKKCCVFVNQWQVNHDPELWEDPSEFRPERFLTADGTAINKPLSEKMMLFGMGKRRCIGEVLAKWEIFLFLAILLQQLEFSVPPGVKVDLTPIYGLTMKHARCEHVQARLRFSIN
Procedure, shortened: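 Read-out is luminescence from luciferin produced by CYP1A2 demethylation of Luciferin-ME (100uM, at Km). Detection reagent stopped the 60 min NADPH-dependent reaction; signals were normalized to 57 uM furafylline.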

[4] = Stat Signaling Pathway (AID 446; active = well fitted curve in either direction with a large enough effect, not every such curve was filed as active;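 note: ME-180 cervical cancer cells given 40 pM IL-6 alongside compound; SIE-controlled beta-lactamase reporter measured as 460/530 nm FRET emission ratio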)
Procedure, shortened: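 Emission at 460 and 530 nm (excitation 405 nm) reports SIE-controlled beta-lactamase in ME-180 cells. Cells received compound with 40 pM IL-6 for 5 hrs at 37 C; data scaled between 300 pM IL-6 and 125 nM JAK-inhibitor controls.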

[5] = biological target: Glucocorticoid receptor (Homo sapiens) (UniProt P04150); assay: GR-GFP Redistribution (AID 450;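 active = compounds whose dose series gives a full or clear partial fitted curve of increased nuclear translocation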; note: potency is the fitted concentration of half-maximal effect); details: U2OS GR-GFP nuclear translocation, laser cytometry, 2 h
Chain of Glucocorticoid receptor (Homo sapiens) (P04150 whole entry, looked up, the tested form may be a part): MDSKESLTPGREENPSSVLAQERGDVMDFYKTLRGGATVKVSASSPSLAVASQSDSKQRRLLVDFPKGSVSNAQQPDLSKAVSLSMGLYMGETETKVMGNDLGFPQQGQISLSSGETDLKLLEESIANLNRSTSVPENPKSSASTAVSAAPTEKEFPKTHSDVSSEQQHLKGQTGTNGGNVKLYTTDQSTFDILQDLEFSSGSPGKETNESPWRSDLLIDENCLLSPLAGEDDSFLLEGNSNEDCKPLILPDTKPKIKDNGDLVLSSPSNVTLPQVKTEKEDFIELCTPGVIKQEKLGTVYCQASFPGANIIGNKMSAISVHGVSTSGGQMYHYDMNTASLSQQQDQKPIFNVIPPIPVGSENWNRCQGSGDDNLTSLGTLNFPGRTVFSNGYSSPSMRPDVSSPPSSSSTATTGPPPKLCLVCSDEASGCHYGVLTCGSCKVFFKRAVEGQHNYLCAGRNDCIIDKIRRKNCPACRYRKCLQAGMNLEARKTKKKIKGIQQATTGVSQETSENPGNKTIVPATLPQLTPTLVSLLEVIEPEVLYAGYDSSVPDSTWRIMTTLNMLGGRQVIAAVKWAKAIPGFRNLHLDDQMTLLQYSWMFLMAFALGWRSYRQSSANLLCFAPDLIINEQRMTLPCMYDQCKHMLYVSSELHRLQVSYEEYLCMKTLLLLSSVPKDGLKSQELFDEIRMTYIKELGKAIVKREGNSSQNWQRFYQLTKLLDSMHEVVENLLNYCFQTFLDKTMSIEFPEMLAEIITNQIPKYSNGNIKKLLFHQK

[6] = biological target: Glucocorticoid receptor (Homo sapiens) (UniProt P04150); assay: GR-EFC Redistribution (AID 451; calls by dose curve; note: potency is the fitted concentration of half-maximal effect); details: CHO-K1 GR-EFC translocation, beta-gal luminescence, 2 h
Procedure, shortened: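 Translocation of GR-ED fusion to nuclear EA restores b-gal, read by luminescence after 1 h room-temperature detection. Engineered CHO-K1 biosensor cells, 1,000/well, exposed 2 h at 37 C to titrations up to 46 uM final.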

[7] = biological target: Mitogen-activated protein kinase 10 (Mus musculus) (UniProt Q61831); assay: JNK3 AlphaScreen Assay (AID 530; active = well fitted curve in either direction with a large enough effect, not every such curve was filed as active;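 note: kinase came from lysate of stimulated human HepG2 cells; signal reports phosphorylation of biotinylated GST-cJun 1-79 at Ser73 with 10 µM ATP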)
Procedure, shortened: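 Kinase buffer: 20 mM Tris-HCl pH 7.6, 10 mM MgCl2, 1 mM DTT, 0.1 mM Na3VO4, 0.01% Tween-20; ATP 10 uM. Substrate biotin-GST-cJun(1-79), enzyme from activated HepG2 lysates. Detection by Ser73 phospho-antibody AlphaScreen.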

[8] = biological target: Guanine nucleotide-binding protein G(i) subunit alpha-1 (Homo sapiens) (UniProt P63096); assay: qHTS Assay for Inhibitors of RGS12 GoLoco Motif Activity (Green Fluorophore) (AID 879);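 note: negative values mean loss of peptide binding seen as reduced polarization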
Chain of Guanine nucleotide-binding protein G(i) subunit alpha-1 (Homo sapiens) (P63096 whole entry, looked up): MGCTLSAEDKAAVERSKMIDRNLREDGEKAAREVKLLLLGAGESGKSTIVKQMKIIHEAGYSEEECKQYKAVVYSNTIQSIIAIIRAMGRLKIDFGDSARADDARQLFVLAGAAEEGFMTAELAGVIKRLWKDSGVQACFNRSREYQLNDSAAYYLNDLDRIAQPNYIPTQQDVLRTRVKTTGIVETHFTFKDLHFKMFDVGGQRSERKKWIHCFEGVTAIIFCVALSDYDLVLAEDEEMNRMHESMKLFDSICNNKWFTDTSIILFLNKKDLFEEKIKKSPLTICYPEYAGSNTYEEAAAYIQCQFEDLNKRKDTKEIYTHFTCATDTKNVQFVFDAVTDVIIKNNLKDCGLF
Procedure, shortened: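 A drop in FITC polarization marked displacement of the FITC-tagged RGS12 GoLoco peptide (10 nM) from Gαi1 (50 nM). Compounds were incubated 10 min at room temperature in Tris pH 7.5 buffer containing 150 mM NaCl, 0.1 mM GDP and 0.05% NP40; unlabeled peptide titration served as control.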

[9] = biological target: Muscarinic acetylcholine receptor M1 (Rattus norvegicus) (UniProt P08482); assay: qHTS Assay for Antagonists of Acetylcholine Muscarinic M1 Receptor: Measurement of IP-One Response (AID 944); note: nearly all actives have a fitted effect of over 75% in size
Chain of Muscarinic acetylcholine receptor M1 (Rattus norvegicus) (P08482 whole entry, looked up): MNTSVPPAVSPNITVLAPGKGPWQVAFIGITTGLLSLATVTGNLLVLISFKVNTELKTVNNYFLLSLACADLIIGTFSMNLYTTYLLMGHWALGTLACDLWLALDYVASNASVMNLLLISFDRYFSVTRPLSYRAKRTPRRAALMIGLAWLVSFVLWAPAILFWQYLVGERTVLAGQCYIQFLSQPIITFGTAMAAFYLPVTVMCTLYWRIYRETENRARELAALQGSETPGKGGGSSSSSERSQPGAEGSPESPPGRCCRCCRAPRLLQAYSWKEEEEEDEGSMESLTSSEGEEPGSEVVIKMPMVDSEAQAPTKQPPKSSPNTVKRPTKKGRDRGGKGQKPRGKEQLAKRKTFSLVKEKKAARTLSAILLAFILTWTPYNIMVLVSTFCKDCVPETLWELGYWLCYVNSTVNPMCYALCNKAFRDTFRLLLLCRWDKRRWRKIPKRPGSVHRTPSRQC
Procedure, shortened: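 Antagonism was measured as loss of carbachol-driven (EC80) IP1 accumulation in CHO cells carrying rat M1, using a homogeneous IP-One TR-FRET kit read at 620 and 665 nm.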

[10] = biological target: Pyruvate kinase (Leishmania mexicana) (UniProt Q27686); assay: qHTS Validation Assay for Inhibitors of Leishmania Mexicana Pyruvate Kinase (AID 945)
Procedure, shortened: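 qHTS eight-point titrations against 0.2 nM LmPYK (E451W) in imidazole buffer pH 7.2 with 0.5 mM PEP, 0.1 mM ADP; 1 h, room temperature. Readout: PKLight luminescence, normalized to neutral DMSO wells.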

[11] = biological target: Pyruvate kinase PKM (Homo sapiens) (UniProt P14618); assay: qHTS Assay for Activators of Human Muscle Pyruvate Kinase (AID 954; active = well fitted curve in the direction sought with a large enough effect, not every such curve was filed as active)
Chain of Pyruvate kinase PKM (Homo sapiens) (P14618 whole entry, looked up): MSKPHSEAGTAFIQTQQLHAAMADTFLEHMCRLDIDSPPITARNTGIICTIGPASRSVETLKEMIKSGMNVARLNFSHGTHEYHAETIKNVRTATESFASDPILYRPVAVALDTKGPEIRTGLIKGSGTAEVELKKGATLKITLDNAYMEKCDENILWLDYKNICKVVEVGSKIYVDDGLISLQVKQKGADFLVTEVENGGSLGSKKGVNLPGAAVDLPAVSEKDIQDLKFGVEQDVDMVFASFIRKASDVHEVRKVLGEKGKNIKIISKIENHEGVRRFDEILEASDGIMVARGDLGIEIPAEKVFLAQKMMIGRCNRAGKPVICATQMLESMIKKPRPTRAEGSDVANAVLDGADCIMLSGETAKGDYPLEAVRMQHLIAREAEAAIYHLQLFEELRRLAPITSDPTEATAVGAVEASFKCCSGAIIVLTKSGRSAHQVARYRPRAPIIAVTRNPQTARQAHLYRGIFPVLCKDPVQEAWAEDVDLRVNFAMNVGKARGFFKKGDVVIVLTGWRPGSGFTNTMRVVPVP
Procedure, shortened: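 PKM2, human, >95% pure, 0.1 nM; PEP 0.5 mM (Km), ADP 0.1 mM; 50 mM imidazole pH 7.2, 50 mM KCl, 0.01% Tween 20, 0.05% BSA; 1 h RT; luciferase luminescence readout.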

[12] = biological target: Alpha-galactosidase (Coffea arabica) (UniProt Q42656); assay: Counterscreen for Glucocerebrosidase Inhibitors: qHTS Assay for Coffee Bean alpha-Galactosidase at pH 4.5 (AID 957)
Chain of Alpha-galactosidase (Coffea arabica) (Q42656 whole entry, looked up): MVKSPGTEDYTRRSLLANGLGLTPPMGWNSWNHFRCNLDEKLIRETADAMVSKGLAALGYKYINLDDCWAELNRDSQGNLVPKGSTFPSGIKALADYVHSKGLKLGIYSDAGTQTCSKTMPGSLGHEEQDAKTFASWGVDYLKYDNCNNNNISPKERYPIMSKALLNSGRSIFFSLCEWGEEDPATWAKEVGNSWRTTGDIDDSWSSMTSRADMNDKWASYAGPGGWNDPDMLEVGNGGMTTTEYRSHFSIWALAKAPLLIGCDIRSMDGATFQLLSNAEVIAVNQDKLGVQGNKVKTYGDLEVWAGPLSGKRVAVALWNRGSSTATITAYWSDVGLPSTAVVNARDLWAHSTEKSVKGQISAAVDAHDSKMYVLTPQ
Procedure, shortened: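 Quantitative HTS of compounds (0.7 nM to 77 uM) against coffee bean alpha-galactosidase at pH 4.5, measuring 4-methylumbelliferone fluorescence released from 80 uM substrate.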

[13] = biological target: alpha-glucosidase (Oryza sativa, rice) (UniProt Q653V4); assay: Counterscreen for Glucocerebrosidase Inhibitors: qHTS Assay for Rice alpha-Glucosidase at pH 5.0 (AID 997)
Procedure, shortened: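 Endpoint fluorogenic assay at pH 5.0: compounds (0.7 nM to 77 uM) titrated against 4 nM rice enzyme and 400 uM 4-MU-alpha-glucoside for 20 min at room temperature; NaOH/glycine stop, read ex 365/em 440 nm, Hill-fitted AC50.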

[14] = biological target: Alpha-galactosidase (Coffea arabica) (UniProt Q42656); assay: Counterscreen for Glucocerebrosidase Inhibitors: qHTS Assay for Coffee Bean alpha-Galactosidase at pH 5.9 (AID 998)
Procedure, shortened: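 Fluorogenic 4-MU substrate hydrolysis, 80 uM substrate and 2 nM coffee bean alpha-galactosidase, pH 5.9 citrate buffer, 20 min at room temperature, then NaOH/glycine stop. Titration 0.7 nM–77 uM, normalized to no-enzyme and enzyme controls, AC50 via Hill equation.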

[15] = biological target: DNA dC->dU-editing enzyme APOBEC-3G (Homo sapiens) (UniProt Q9HC16); assay: qHTS for inhibitors of Vif-A3G interactions: Validation (AID 588379)
Chain of DNA dC->dU-editing enzyme APOBEC-3G (Homo sapiens) (Q9HC16 whole entry, looked up): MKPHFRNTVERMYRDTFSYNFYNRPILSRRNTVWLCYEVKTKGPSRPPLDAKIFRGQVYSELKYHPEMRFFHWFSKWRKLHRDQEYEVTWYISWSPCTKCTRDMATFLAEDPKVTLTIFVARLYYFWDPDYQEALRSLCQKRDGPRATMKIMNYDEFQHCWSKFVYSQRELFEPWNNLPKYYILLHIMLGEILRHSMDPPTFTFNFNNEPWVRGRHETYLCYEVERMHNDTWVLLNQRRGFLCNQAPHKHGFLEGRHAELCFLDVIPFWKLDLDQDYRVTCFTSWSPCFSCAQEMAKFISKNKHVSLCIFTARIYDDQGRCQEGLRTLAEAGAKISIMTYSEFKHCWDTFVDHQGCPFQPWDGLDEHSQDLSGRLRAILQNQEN
Procedure, shortened: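 Yellow fluorescence (Ex 488, Em 500-530) of Vif-coexpressing HeLa A3G-eYFP cells, scanned by Acumen cytometer, reports blocked A3G degradation. Cells plated at 700/well overnight at 37 deg C before compound addition, then a further overnight compound incubation at 37 deg C.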

[16] = Primary qHTS for small molecule stabilizers of the endoplasmic reticulum resident proteome: Secreted ER Calcium Modulated Protein (SERCaMP) assay (AID 1508630)
Procedure, shortened: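 The SH-SY5Y reporter protocol was run at 3 concentrations up to 38.3 uM (primary) or 11 concentrations (follow-up): 16 h compound, 100 nM thapsigargin for 4 h, then extracellular luciferase luminescence.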

[17] = biological target: 3',5'-cyclic-AMP phosphodiesterase 4B (Homo sapiens) (UniProt Q07343); assay: qHTS Assay for Inhibitors of PDE-IV (AID 607; active = well fitted activation curve with a large enough effect in the main read-out, with a control signal flat, not every such curve was filed as active)
Chain of 3',5'-cyclic-AMP phosphodiesterase 4B (Homo sapiens) (Q07343 whole entry, looked up): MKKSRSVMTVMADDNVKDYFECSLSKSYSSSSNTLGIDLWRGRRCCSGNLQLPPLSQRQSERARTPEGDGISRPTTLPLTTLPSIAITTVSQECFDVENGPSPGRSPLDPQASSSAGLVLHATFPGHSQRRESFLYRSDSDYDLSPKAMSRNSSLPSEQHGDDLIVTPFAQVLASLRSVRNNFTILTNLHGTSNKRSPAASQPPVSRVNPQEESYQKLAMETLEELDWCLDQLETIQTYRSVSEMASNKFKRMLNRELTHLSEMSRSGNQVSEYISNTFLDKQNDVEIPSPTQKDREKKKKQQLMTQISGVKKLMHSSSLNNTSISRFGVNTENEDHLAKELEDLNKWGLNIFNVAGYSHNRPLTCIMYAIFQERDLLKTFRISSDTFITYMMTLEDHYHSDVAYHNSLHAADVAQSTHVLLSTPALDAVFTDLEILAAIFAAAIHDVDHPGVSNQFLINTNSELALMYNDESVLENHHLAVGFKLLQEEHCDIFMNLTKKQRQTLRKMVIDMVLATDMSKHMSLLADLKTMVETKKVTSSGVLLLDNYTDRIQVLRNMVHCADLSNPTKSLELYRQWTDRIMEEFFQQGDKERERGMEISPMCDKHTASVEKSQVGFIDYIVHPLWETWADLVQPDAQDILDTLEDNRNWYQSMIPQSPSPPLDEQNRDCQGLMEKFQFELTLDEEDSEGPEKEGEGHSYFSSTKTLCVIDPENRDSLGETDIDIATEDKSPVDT
Procedure, shortened: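 The readout is membrane depolarisation from a cAMP-sensing CNG channel, detected with a potential dye at ex 535/em 590. Cells were HEK293-derived (endogenous PDE-IV) at 1000 cells/well, titrated up to 22.9 uM final.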

[18] = qHTS Assay for Lipid Storage Modulators (AID 1519; calls by dose curve); details: Drosophila S3 cells, BODIPY lipid droplet/cell ratio, laser cytometry, cells loaded with oleic acid; for activity change, negative = inhibition: at 57.5 µM (top of the series)
Procedure, shortened: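 Cells seeded at 5,000 per well were treated with compounds over a concentration series and loaded with oleic acid (400 uM, as added). Lipid droplet fluorescence (488 nm excitation, 500-530 nm channel) was read by laser-scanning cytometry and normalized to 20 uM Triacsin C.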

[19] = biological target: Ubiquitin carboxyl-terminal hydrolase 1 (Homo sapiens) (UniProt O94782); assay: Inhibitors of USP1/UAF1: Pilot qHTS (AID 504865); note: nearly all actives have a fitted effect of over 35% in size; note: potency is the fitted concentration of half-maximal effect;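 for activity change, negative = inhibition: rhodamine fluorescence freed from ubiquitin-rhodamine substrate followed over time; top concentration of the series differs between compounds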
Chain of Ubiquitin carboxyl-terminal hydrolase 1 (Homo sapiens) (O94782 whole entry, looked up): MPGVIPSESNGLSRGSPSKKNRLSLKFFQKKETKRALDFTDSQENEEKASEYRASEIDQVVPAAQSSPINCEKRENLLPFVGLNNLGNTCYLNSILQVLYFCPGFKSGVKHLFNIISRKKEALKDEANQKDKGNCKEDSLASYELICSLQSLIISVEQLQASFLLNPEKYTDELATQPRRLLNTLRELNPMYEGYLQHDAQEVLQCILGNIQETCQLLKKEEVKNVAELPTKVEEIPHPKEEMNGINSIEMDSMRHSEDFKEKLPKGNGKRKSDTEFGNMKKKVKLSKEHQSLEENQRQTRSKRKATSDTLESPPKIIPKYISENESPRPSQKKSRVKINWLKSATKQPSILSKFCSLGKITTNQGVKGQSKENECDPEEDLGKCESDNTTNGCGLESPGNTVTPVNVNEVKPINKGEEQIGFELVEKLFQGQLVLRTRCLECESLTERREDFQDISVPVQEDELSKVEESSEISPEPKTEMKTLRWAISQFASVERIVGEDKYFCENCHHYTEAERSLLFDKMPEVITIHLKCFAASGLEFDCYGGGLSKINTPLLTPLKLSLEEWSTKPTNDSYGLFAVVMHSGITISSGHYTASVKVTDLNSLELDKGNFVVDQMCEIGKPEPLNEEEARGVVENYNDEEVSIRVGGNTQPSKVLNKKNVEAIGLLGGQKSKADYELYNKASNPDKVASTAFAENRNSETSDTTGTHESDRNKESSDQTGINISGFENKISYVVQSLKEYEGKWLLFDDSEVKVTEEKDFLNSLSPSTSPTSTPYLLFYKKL
Procedure, shortened: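 In 50mM HEPES pH 7.8 containing 0.5mM EDTA, 1mM TCEP, 0.1 mg/ml BSA and 0.01% Tween-20, 1nM USP1/UAF1 is exposed to compound for 15 min, then Ub-Rho (150nM final) is added and fluorescence is read over time.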

[20] = Counterscreen qHTS for small molecule stabilizers of the endoplasmic reticulum resident proteome: GLuc-NoTag assay (AID 1508627);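 note: SH-SY5Y cells given compound then 100 nM thapsigargin to empty ER calcium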
Procedure, shortened: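 Counterscreen line: SH-SY5Y-GLuc-NoTag cells, treated with compound 19 hr before a 4 hr, 100 nM thapsigargin calcium depletion. Secreted Gaussia luciferase in the medium was measured by luminescence after coelenterazine was added (0.07x final), with cells unlysed.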

[21] = measured here: cell count channel max response
[22] = measured here: lipid channel max response

For `C(=C\c1ccccc1)/CN1CCN(CCOC(c2ccccc2)c2ccccc2)CC1`, the Potency [1] was “inactive”.
With `CN(C(=O)Cc1ccc(Cl)c(Cl)c1)[C@@H](CN1CCCC1)c1cccc(OCC(=O)O)c1` the outcome [2] was “inactive”, the Potency [3] was “inactive” and the outcome [4] was “inactive”. For the same molecule, the Potency [5] was > 46 µM (inactive), the Potency [6] was > 46 µM (inactive) and the outcome [7] was “inactive”. The outcome [8] was “inactive”, the Potency [9] was “inactive” and the outcome [10] was “inactive”. For the same molecule, the outcome [11] was “inactive”, the outcome [12] was “inactive” and the outcome [13] was “inactive”. For the same molecule, the outcome [14] was “inactive”, the Potency [15] was “inactive” and the Potency [16] was “inactive”.
With `COC(=O)c1cc2c(cn1)[nH]c1ccccc12` the outcome [2] was “inactive”, the Potency [3] was 0.631 µM (active) and the outcome [4] was “inactive”. The Potency [5] was > 46 µM (inactive), the Potency [6] was > 46 µM (inactive) and the outcome [7] was “inactive”. For the same molecule, the Potency [17] was “inactive”, the outcome [8] was “inactive” and the Potency [9] was “inactive”. The outcome [11] was “inactive”, the outcome [12] was “inactive” and the outcome [13] was “inactive”. For the same molecule, the outcome [14] was “inactive”, the Potency [1] was 23.8 µM (active) and the Potency [16] was “inactive”.
In the case of `COC1C(O)C(C)O[C@@H](OC2CC[C@@]3(C)C4CC[C@]5(C)C(C6=CC(=O)OC6)CC[C@@]5(O)C4CC[C@@H]3C2)C1O` (stereo partly drawn), the activity change, negative = inhibition [18] is reported as 8.72% (inactive), the max response [18, 21] is reported as 8.32% and the max response [18, 22] is reported as 14.8%. The Potency [19] was “inactive”.
For `C=CCN1CCC2(C)c3cc(O)ccc3CC1[C@@H]2C` (stereo partly drawn), the Potency [1] was “inactive”.
For `NCCc1ccccn1`, the Potency [1] was “inactive”.
With `C[C@@H]1O[C@@H](O[C@H]2C[C@@H](O)[C@]3(CO)C4C(CC[C@]3(O)C2)[C@@]2(O)CC[C@H](C3=CC(=O)OC3)[C@@]2(C)C[C@H]4O)[C@H](O)[C@H](O)[C@H]1O` (stereo partly drawn) the Potency [1] was “inactive” and the Potency [16] was “inactive”.
For `CC(C)=CCCC1(C)C=Cc2c(O)c3c(c(CC=C(C)C)c2O1)OC12C(=CC4CC1C(C)(C)OC2(C/C=C(/C)C(=O)O)C4O)C3=O` (stereo not drawn), the Potency [19] was 35.5 µM (active) and the Potency [16] was “inactive”.
For `CNc1ccc2oc(C[C@@H]3OC4(CC[C@@H]3C)O[C@H]([C@@H](C)C(=O)c3ccc[nH]3)[C@H](C)C[C@H]4C)nc2c1C(=O)O` (stereo partly drawn), the Potency [16] was “inactive”.
For `CO[C@H]1[C@@H](O)CC(OC2[C@@H](O)CC(OC3[C@@H](O)C[C@H](OC4CC[C@@]5(C)C(CCC6C5CC(O)[C@]5(C)[C@H](C7=CC(=O)OC7)CCC65O)C4)O[C@@H]3C)O[C@@H]2C)O[C@@H]1C` (stereo partly drawn), the Potency [19] was “inactive”.
With `Oc1c(Cl)c(Cl)c(Cl)c(Cl)c1Cl` the outcome [7] was “inactive”, the activity change, negative = inhibition [18] was -4.15% (inactive) and the max response [18, 21] was -3.69%. For the same molecule, the max response [18, 22] was -7.5% and the Potency [19] was 79.4 µM (active).
With `Ic1cncc(OC[C@@H]2CCN2)c1` the Potency [3] was 0.398 µM (active), the Potency [5] was > 46 µM (inactive) and the Potency [6] was > 46 µM (inactive). The outcome [7] was “inactive”, the Potency [15] was “inactive” and the Potency [16] was “inactive”.
For `Cc1ccc2c(c1)C1(CCN(CCc3nc(-c4ccccc4)oc3C)CC1)OC(=O)N2`, the Potency [1] was “inactive”.
In the case of `CCC(Oc1ccc(Cl)cc1)C(=O)OC1CC2CCC(C1)N2C` (stereo not drawn), the Potency [1] is reported as “inactive”.
With `CCCCCCC(C)(C)c1cc(OC)c2c(c1)OC(C)(C)[C@@H]1CC=C(C)C[C@@H]21` the Potency [1] was “inactive”.
For `CC(C)=CCCN1CCC(NC(=O)C(O)(c2ccccc2)C2CCCC2)CC1` (stereo not drawn), the Potency [1] was “inactive” and the Potency [20] was “inactive”.
With `C=C(C)C1CCC(C)=CC1c1c(OC)cc(C)cc1OC` (stereo not drawn) the Potency [1] was “inactive”.
With `CP(=O)(O)CCCN` the Potency [3] was “inactive”, the outcome [4] was “inactive” and the Potency [5] was > 46 µM (inactive). The Potency [6] was > 46 µM (inactive), the outcome [7] was “inactive” and the Potency [17] was “inactive”. For the same molecule, the outcome [8] was “inactive”, the outcome [10] was “inactive” and the outcome [11] was “inactive”. The outcome [12] was “inactive”, the outcome [13] was “inactive” and the outcome [14] was “inactive”. The activity change, negative = inhibition [18] was -0.195% (inactive), the max response [18, 21] was 3.46% and the max response [18, 22] was 4.47%. For the same molecule, the Potency [15] was “inactive”, the Potency [1] was “inactive” and the Potency [16] was “inactive”.
